# From PubChem BioAssay (NCATS)
# Several values for one entry are separate records, joined by “and”; a condition that tells them apart may be missing. Equal values may be shown once. Results filed as inconclusive are left out. Activity calls are given as the source filed them. Calls come from the whole dose curve; as a rule, active = well fitted activation curve with a large enough effect; inconclusive = small, poorly fitted or top-dose-only effect; inactive = no such curve, though single readings can be large or run the other way.
# Molecular target: Cellular tumor antigen p53 (Homo sapiens) (UniProt P04637)
# Assay: Primary qHTS for small molecule compounds that upregulate eGFP-tagged delta133p53alpha (in N-terminal) cells. (AID 2060322); note: nearly all actives have a fitted effect of over 75% in size;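 for activation: cells pre-induced with doxycycline then dosed without doxycycline; series mostly up to about 56 µM; 0% = DMSO vehicle and 100% = reference activator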
# Settings: NCI-H358 eGFP-delta133p53alpha fluorescence, 24 h; activation: stronger effect = higher value
# Summary of the method: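 NCI-H358 cells pre-induced 24 h with 10 ng/ml doxycycline for eGFP-delta133p53alpha, plated dox-free and exposed 24 h at 37C to titrated compounds. Fixed, Hoechst-stained; gated GFP peak intensity by laser scanning cytometry, normalized to DMSO (0%) and 57.5 uM 5-azacytidine (100%).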
# Potency is the fitted concentration of half-maximal effect.
# Chain of Cellular tumor antigen p53 (Homo sapiens) (P04637 whole entry, looked up): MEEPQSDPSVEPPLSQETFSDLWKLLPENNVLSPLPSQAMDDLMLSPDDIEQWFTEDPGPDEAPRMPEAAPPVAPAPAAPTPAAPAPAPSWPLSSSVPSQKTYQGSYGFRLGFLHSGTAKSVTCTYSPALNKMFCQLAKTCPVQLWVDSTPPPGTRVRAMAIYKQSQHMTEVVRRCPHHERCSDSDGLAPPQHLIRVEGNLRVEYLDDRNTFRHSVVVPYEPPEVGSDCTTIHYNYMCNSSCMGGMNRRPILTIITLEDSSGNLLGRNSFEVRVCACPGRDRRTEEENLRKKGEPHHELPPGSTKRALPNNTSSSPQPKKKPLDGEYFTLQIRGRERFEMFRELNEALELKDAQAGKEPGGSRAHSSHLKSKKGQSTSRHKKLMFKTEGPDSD
SMILES,activation,Potency
c1cncc(CN2CCC(n3ncc4c(N5CCOCC5)nc(-c5ccc6[nH]ccc6c5)nc43)CC2)c1,-11.7% (inactive) and 12.5% (inactive),–
CC(C)=CCC[C@@](C)(O)[C@H]1CC[C@]2(C)[C@@H]1[C@H](O)CC1[C@@]3(C)CC[C@H](O[C@@H]4O[C@H](CO)[C@@H](O)[C@H](O)[C@H]4O[C@@H]4O[C@H](CO)[C@@H](O)[C@H](O)[C@H]4O)C(C)(C)[C@@H]3CC[C@]12C (stereo not given in full),-17.6% (inactive),–
Cn1cc(-c2[nH]c3cc(NC(=O)[C@H](N)C4CCCCC4)cc4c3c2C=NNC4=O)cn1,23.5% (inactive),–
C[C@H](O)[C@H](O)[C@H]1CNc2nc(N)[nH]c(=O)c2N1,10.3% (inactive),–
Cc1cccc(S(=O)(=O)N2CCC[C@@H]2CCN2CCC(C)CC2)c1,0% (inactive),–
CC(C)C1CCC(CO)=CC1/C=C(\CO)C(=O)OCC1(O)CCC(C(C)C)C2C=C(C(=O)O)COC(=O)C21 (stereo not given),9.16% (inactive),–
CCC(O)C(C)C1CCC(C(C)C(=O)O)O1 (stereo not given),13.4% (inactive),–
COc1ccc(F)c(F)c1C(=O)c1cnc(NC2CCN(S(C)(=O)=O)CC2)nc1N,–,2.73 µM (active) and 2.69 µM (active)
CCn1nnc2c(N3CCOCC3)nc(-c3ccc(NC(=O)Nc4ccc(C(=O)N5CCN(C)CC5)cc4)cc3)nc21,37.4% (inactive) and 20.5% (inactive),–
CC(=O)NC(C)c1ccc(Oc2ccc(OC(C)C)cc2)cc1 (stereo not given),15.3% (inactive),–
